The subject of the test is HepG2. The test is described as follows: GSK_TCMDC: Percent inhibition of human HepG2 cell line. Test compounds present at 10uM. The test is classed as functional.
Compound `O=C(NCCc1cccc(Cl)c1Cl)c1cnc(N2CCN(c3ccncc3)CC2)c(Cl)c1.O=C(O)C(F)(F)F` came in with an Inhibition of 47%.
In the case of `CCCCNc1cc(C)nc(NCc2ccccc2)n1` it was 23%; in that of `O=C(Cc1cccc(O)c1)Nc1ccc(-c2cccc(-c3nc4cc(C(F)(F)F)ccc4[nH]3)c2)cc1`, 14%.
In the case of `CCOC(=O)c1ccc(NC(=O)N[C@@H](Cc2ccccc2)C(=O)NC2CCN(Cc3ccc(OCCCN(C)C)cc3)C2)cc1` (stereo not given in full) it was 5%; in that of `Cc1nc(-c2ccc(-c3ccc(C(=O)Nc4ccc(-n5ccnc5)c(N5CCN(C)CC5)c4)cc3)c(C)c2)no1`, 34%; in that of `O=C1OC(c2ccccc2)(c2ccccc2)CN1C1CCN(Cc2ccc(O)c(Cl)c2)C1` (stereo not given), 10%.
In the case of `CC1CN(c2cnn(Cc3ccc(NC(=O)Nc4ccc(F)cc4[N+](=O)[O-])cc3)c(=O)c2Cl)CC(C)N1.O=C(O)C(F)(F)F` (stereo not given) it was 4%; in that of `Cc1nc(-c2cccc(Nc3nccc(NCC(O)c4ccccc4C(F)(F)F)n3)c2)cs1` (stereo not given), 48%; in that of `N#CC(c1ccc(Cl)cc1)c1ccc2c(C(F)(F)F)cc(C(F)(F)F)nc2n1` (stereo not given), 68%.
Compound `Cc1nnsc1C(=O)Nc1ccc(-c2cccc(-c3nc4cc(C(F)(F)F)ccc4[nH]3)c2)cc1` showed an Inhibition of 69%.
Then `CCOc1cc(C(=O)NCCN(CC)c2cccc(C)c2)ccc1-c1nc2cc(Cl)ccc2[nH]1`, with 0%; and `CCOc1cc(C(=O)Nc2cccnc2)cc(Br)c1OCCC(C)C`, with 4%.
Compound `Cc1ccc(O)cc1Nc1ccnc2cc(-c3csc(CNCCN4CCOCC4)n3)ccc12` yielded an Inhibition of 6%.
Then `CN1CCCC(CN2CCN(Cc3cccc(-c4ccc(-c5nc6ccccc6[nH]5)cc4)c3)CC2)C1.O=C(O)C(F)(F)F` (stereo not given), with 73%; and `COc1cc(C(=O)NC2CC(C)(C)NC(C)(C)C2)ccc1-c1cc2cc(Cl)c(Cl)cc2[nH]1.O=C(O)C(F)(F)F`, with 41%; and `O=C(Nc1ccc2c(c1)CCC2)c1nc(N2CCN(c3ccncc3)CC2)ccc1Cl.O=C(O)C(F)(F)F`, with 55%.
Then `COc1ccc(Br)cc1C1Nc2ccc3ccccc3c2C2=C1C(=O)CC(c1ccccc1)C2` (stereo not given), with 25%; and `Cn1ccnc1CNC(=O)c1ccc(-c2ccc(-c3nc4cc(C(F)(F)F)ccc4[nH]3)s2)cc1`, with 40%.
Then `Cc1cccc(C)c1/N=C1\NC(=S)N(c2cccc(Cl)c2)C12CCC(C(C)(C)C)CC2` (stereo not given), with 4%.
Turning to `CS(=O)(=O)Nc1ccc2[nH]cc(C3CCN(CC(O)C4CCN(C(=O)/C=C/c5ccc(Cl)c(Cl)c5)CC4)CC3)c2c1.O=C(O)C(F)(F)F` (stereo not given), the Inhibition stood at 28%.
In the case of `O=C(/C=C/c1cccc(OC(F)(F)F)c1)NCCCCCN1CCC(c2c[nH]c3ccccc23)CC1` it was 27%.
Then `OC(CNCc1ccccc1)c1cc(OCc2ccccc2)cc(OCc2ccccc2)c1` (stereo not given), with 0%; and `Cn1nc(C(F)(F)F)c(-c2ccc(F)cc2)c1NC(=O)Nc1ccc(F)cc1F`, with 11%; and `O=C(Nc1ccc(Cn2ncc(N3CCCNCC3)c(Cl)c2=O)cc1)Nc1cccc(C(F)(F)F)c1.O=C(O)C(F)(F)F`, with 20%.
In the case of `CN1CCN(CC(=O)Nc2cccc(-c3cccc(-c4nc5cc(C(F)(F)F)ccc5[nH]4)c3)c2)CC1` it was 26%.
Compound `CN1CCC(COc2ccc(CN3CCC(NC(=O)c4cccc(Cl)c4)CC3)cc2)CC1.O=C(O)C(F)(F)F` yielded an Inhibition of 16%.
In turn, `CCCCCCc1cc(Oc2c(I)cc(C[C@H](N)C(=O)O)cc2I)ccc1O` showed an Inhibition of 0%.
In the case of `COc1ccc(OCC(=O)Nc2cc(-c3nc4ccccc4[nH]3)ccc2Cl)cc1` it was 18%.
Then `CC[C@H](C)CNC(=O)c1cncc(-c2ccc(CNC3Cc4ccccc4C3)cc2)c1.O=C(O)C(F)(F)F`, with 14%.
Then `Cc1cc(N2CCCC2)nc(Nc2ccc(NC(=O)CC(C)C)cc2)n1`, with 37%; and `O=C(O)C(F)(F)F.O=S(=O)(NC1CCN(c2ccnc3ccccc23)C1)c1ccc(OC(F)(F)F)cc1` (stereo not given), with 34%; and `O=C1NC(=O)C(c2cccc(NC(=O)c3ccncc3)c2)=C1c1ccccc1`, with 5%.
Consider `Cc1nc2ccccc2n1C1CC2CCC(C1)N2CCCC1(c2ccccc2)CCN(C(=O)OCc2ccccc2)CC1.O=CO` (stereo not given), for which the Inhibition amounted to 46%.
In the case of `Cc1cc(-c2cccc(CNCc3ccccc3)c2)ccc1S(=O)(=O)NCCN1CCCC1.O=C(O)C(F)(F)F`, the Inhibition came to 40%.
In the case of `O=C(Nc1ccc2c(c1)CCN2C1CCN(Cc2ccc(F)cc2Cl)C1)c1ccco1` (stereo not given) it was 4%; in that of `O=C(CCN1CCCCC1)Nc1ccc(Nc2nccc(NCC(O)c3ccccc3)n2)cc1` (stereo not given), 18%.
Compound `C[C@@H](Oc1cc(-n2cnc3ccc(OCC4CCN(S(C)(=O)=O)CC4)cc32)sc1C(N)=O)c1ccccc1C(F)(F)F` returned an Inhibition of 31%.
Take `COc1nc2c(N3CCN(CCNCc4ccc5c(n4)NC(=O)CS5)CC3)ccnc2cc1F`: the Inhibition turned out to be 18%.
In the case of `CC(C)C[C@H]1c2[nH]c3ccc(Cl)cc3c2CCN1C(=O)CCc1ccccc1` it was 0%.
In turn, `Cl.c1ccc2c(Nc3ccc(OCCOCCOc4ccc(Nc5c6ccccc6nc6ccccc56)cc4)cc3)c3ccccc3nc2c1` came in with an Inhibition of 38%.

(Values after ChEMBL document CHEMBL1157539, “Thousands of chemical starting points for antimalarial lead identification” (Nature, 2010).)
